The values below come from ChEMBL document CHEMBL4513216, “Probing the Open Global Health Chemical Diversity Library for Multistage-Active Starting Points for Next-Generation Antimalarials” (ACS Infect Dis, 2020).

The structures appear in SMILES notation. In all, about 69,000 compounds went through this assay and about 8,600 (12%) showed an effect of 50% or more. Many of the other results were omitted from the sample, so strong results are more common in it than they were.

The assay concerns Plasmodium berghei. The assay can be described thus: Screen against P. berghei liver stage (PbLuc), transformed with Luciferase, at 10uM. To be noted: tested at 10 uM. Type of assay: functional, HepG2.
On to `O=C(Cn1nc2c(cc1=O)CCCC2)NC(Cc1ccccc1)C(=O)O` (stereo not drawn), for which the INHIBITION worked out at -30.4%.

Regarding `CCN(CC(F)(F)F)C(=O)C1CCCN(Cc2cscn2)C1` (stereo not drawn), the INHIBITION came out at -116%. The same measure for `CC(C)OCCSc1nnnn1C1CCOCC1`: 26.9%; for `Cc1cnc(NC2CCN(CC(=O)Nc3ccccc3)CC2)nc1C`: 14.8%. The same measure for `Cc1ccc(C(=O)N2CCCC(n3cncn3)C2)o1` (stereo not drawn): 60.1%. As for `O=C(CN1CCc2sccc2C1)Nc1nccs1`, the figure is -41.6%; as for `Cc1nnc(NCc2ccccc2F)c(C#N)c1C`, 1.35%; as for `CN(Cc1cccc2cccnc12)C1CCS(=O)(=O)C1` (stereo not drawn), 36%. Turning to `CNS(=O)(=O)c1cccc(CNc2nccc(C(F)(F)F)n2)c1`, the INHIBITION is listed as 71.3%. As for `CCCn1nc(C)c(CNS(=O)(=O)NCc2ccccc2)c1C`, the figure is -8.66%. The same measure for `COCC(=O)N1CCCCC1c1nc(C)c2c(n1)N(C1CC1)C(=O)CC2` (stereo not drawn): 36.9%; for `OCC1(CCOc2ccccc2)CCN(c2ccc(Cl)cn2)CC1`: 32.2%. The same measure for `O=C(CCCNc1ncccn1)N1CCCC(n2cncn2)C1` (stereo not drawn): 27.6%.

As for `C1CN(c2nc3c(c(NC4CC4)n2)CN(CC2CCOC2)CC3)CCO1` (stereo not drawn), the INHIBITION amounted to -39.4%.

For `O=C(O)C1CCCN1c1nc(-c2ccc(Cl)c(Cl)c2)cc(C(F)(F)F)n1` (stereo not drawn), the INHIBITION came out at 80.5%. With `O=C(Cc1ccc(F)cc1)NCCNCc1cccc(O)c1`, the INHIBITION was 5.9%. As for `CC(C)CCc1n[nH]c(C(=O)O)c1Br`, the figure is 11.7%. The same measure for `CN1CCN(S(=O)(=O)c2cccc(F)c2)c2ccccc21`: 46.6%; for `CC(OCC1CC1)C(=O)N1CCCN(Cc2nccn2C(C)C)CC1` (stereo not drawn): 46.2%. In the case of `Cc1nc(N[C@H]2COC[C@@H]2N2CCCC2)c2cnn(C)c2n1`, the INHIBITION was found to be 32.7%. The same measure for `CC(C)c1nc(CN2CCN(Cc3ccccn3)CC2)cs1`: -53.5%.

`Cc1ccccc1CSc1nc(N)cc(N2CC[C@@H](O)C2)n1`: the INHIBITION turned out to be 42.1%. As for `Clc1cc(N2CCC(N3CCCC3)CC2)nc2[nH]ccc12`, the figure is 51.5%; as for `CCc1ccc(S(=O)(=O)NCC2CCN(c3cnccn3)CC2)s1`, 83%.

For `NCc1cccc(NC(=O)CCN2CCOCC2)c1`, the INHIBITION stood at -5.1%. Take `CCc1nc(CCNS(=O)(=O)c2cccc(C(=O)N(C)CC)c2)cs1`: the INHIBITION is 55.4%.

Take `c1cc(-c2cnc(NC3CC3)nc2[C@@H]2CCCO2)ccn1`: the INHIBITION is 5.34%. The same measure for `COc1ccc(CC(C)(O)CNC(=O)c2cccs2)cc1` (stereo not drawn): -18%. Take `COCCOC1CCN(C(=O)NCc2coc3ccccc23)CC1`: the INHIBITION is recorded as 46.1%. The same measure for `CC(C)N1C(=O)CO[C@H]2CCN(C(=O)c3ccc4c(c3)CCC4)CC[C@@H]21`: 20.105%. Regarding `CCCC1c2ccccc2CCN1CCS(C)(=O)=O` (stereo not drawn), the INHIBITION is 22.8%. As for `CS(=O)(=O)N1CCN(Cc2csc(-c3ncccn3)n2)CC1`, the figure is 56.8%; as for `CC(C)c1cc(C2CCN(Cc3cc(F)cc(F)c3)CC2)[nH]n1`, 49.5%; as for `O=C(c1ccc(-c2ccc(O)nc2)s1)N1CCCCC1`, -69.6%.

As for `COc1ccc(-c2noc(CN3CCN(c4cnccn4)CC3)n2)cc1`, the INHIBITION was 47%. Regarding `Cc1cnn(C2CN(Cc3ccc4c(c3)OCCO4)C2)c1`, the INHIBITION is recorded as 57.5%. The same measure for `Cc1ncsc1C(=O)OCCN1CCCc2ccccc21`: 41.3%; for `CCCN1CCC(CNC(=O)C2(c3ccccc3)CCC2)C1` (stereo not drawn): 42.9%. As for `CN(C)Cc1nn(C)c2c1CN(C(=O)Nc1cccc(F)c1)C2`, the figure is -36.2%. For the compound `O=C(CCS(=O)(=O)c1ccccc1)NC1CCOC2(CCOCC2)C1` (stereo not drawn), the INHIBITION is 12.1%. With `Cc1cc(N2CCC(NC(=O)C3CC3)CC2)nc(-c2ccncc2)n1`, the INHIBITION is 23.4%. As for `CC(C)CN1C[C@@H]2C[C@H](C(=O)N3CCCC3)[C@H](C1)O2`, the figure is 31.5%; as for `O=c1c(=CS(=O)(=O)Nc2ccccc2)[nH]c(=O)n2cccc12`, -63.5%. As for `Cc1ncc2c(n1)CCCC2NC(=O)c1cnn(Cc2ccccc2)c1` (stereo not drawn), the figure is 26.4%; as for `CCc1cccc(N2CCC(NC(=O)c3ccoc3C)CC2)c1`, 70.8%. The same measure for `CC(C)OCc1nn(C)c2c1CN(Cc1cccs1)CC2`: 35.8%.

As to `Cc1cccc(C(C(=O)NCc2nc(-c3ncccn3)no2)N(C)C)c1` (stereo not drawn), the INHIBITION is given as 56.3%. Regarding `CN1CCN(Cc2nc3ccccc3[nH]2)[C@H]2CS(=O)(=O)C[C@H]21`, the INHIBITION is listed as -1.64%.

As for `CN1C[C@@H](COCC2CC2)[C@H]2CCN(Cc3ccco3)CC[C@H]2C1=O`, the INHIBITION is listed as 46.7%.

Take `CN(Cc1cccc(C#N)c1)c1ncc(C(N)=O)cc1Cl`: the INHIBITION was found to be 66.3%. As for `O=C(O)[C@]12CCCN(Cc3ccoc3)C[C@H]1CN(c1ncccn1)C2`, the figure is 7.24%; as for `c1n[nH]cc1CCCN1CCC(OC2CCCCC2)CC1`, 11.8%. The same measure for `c1cnc(-c2nc(CN3CCCC3Cn3cncn3)cs2)nc1` (stereo not drawn): 27.6%; for `COc1ccc(CN2CCN(C3CCc4ccccc4C3)CC2)cc1O` (stereo not drawn): 46.7%. As for `CCN1C(=O)C(C#N)=C(C)/C(=C/C2=Cc3ccccc3OC2)C1=O`, the figure is 51.7%; as for `COCCN1CCCC(CN(C)c2nc3c(s2)c(C)nn3C)C1` (stereo not drawn), 3.96%; as for `CC(C)CCOCCNC(=O)Nc1ccc(F)c(C(N)=O)c1`, -25.9%.

In the case of `Cc1ccc2ncn(C(C)Cn3cccn3)c(=O)c2c1` (stereo not drawn), the INHIBITION is on record as 3.82%.
